# Screening data as filed in PubChem.
# Hits are enriched below; roughly 8% of the tested compounds scored in any of these assays.
# TSHR antag: blocks TSH signaling through the human TSH receptor. TSHR-expressing cells, TSH-stimulated cAMP HTRF, 2 h; active compounds read low. activity change, negative = inhibition, % at 11.5 µM. 330,000 tested, 0.2% active. AID 504810;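 active = activity change below a set negative limit, meaning inhibition stronger than a set level, cut at about -70% in these data; inconclusive = activity change between two set negative limits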
#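 Competitive HTRF cAMP read-out (cryptate anti-cAMP antibody, cAMP-d2; 30 min, room temperature) in freshly harvested TSHR cells. Compounds added before TSH at EC80 (4nM final), followed by 2 hours' incubation at 37 deg C.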
# VP16 counter: counter-screen for ROR gamma inhibitors: Gal4-VP16 reporter; Drosophila S2 Gal4-VP16 UAS-luciferase, luminescence, 20 h; Potency, µM (series often up to 53.6 µM), most hits filed as inhibitors; 310,000 tested, 3.5% active; AID 2546;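 also: Gal4-VP16 expression switched on by copper sulfate through the metallothionein promoter; nearly all actives have a fitted effect of over 50% in size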
# ELG1 DNA repair: blocks ELG1-dependent DNA repair in HEK293T cells; 330,000 tested, 2.3% active; AID 504467; HEK293T ELG1-luciferase reporter, luminescence, 16 h; DNA damage induced by 5-fluorouridine; Potency, µM (doses to about 46.1 µM), usual class: inhibitors; also: nearly all actives have a fitted effect of over 55% in size
#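 Step one: seed 2,000 cells per well. Step two: pin-transfer compound or DMSO alongside 5-fluorouridine. Step three: incubate 16 hr, 37 °C, 5% CO2. Step four: add ONE-Glo, wait 30 min, read luminescence.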
# Coupling enz: counter-screen for Giardia aldolase inhibitors: coupling enzyme system. coupling enzyme system counterscreen, AmpLite Red fluorescence. activity change, negative = inhibition, % at 58.2 µM, hits read low. 290,000 tested, 0.67% active. AID 2472; in the data active = activity change below about -30%
#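 Counterscreen of the coupled detection system alone, without aldolase: glyceraldehyde-3-phosphate coupling enzymes plus AmpLite Red readout. Compounds at 57.5 uM final, 10 min RT preincubation, 20 min RT reaction, fluorescence 525/598 nm.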
# RORgamma inh: inhibitors of mouse ROR gamma transcriptional activity; P51450; 310,000 tested, 5.4% active; Potency, µM (series often up to 53.6 µM), actives largely listed as inhibitors; AID 2551; Drosophila S2 Gal4-RORgamma UAS-luciferase reporter, 20 h; also: nearly all actives have a fitted effect of over 60% in size
# Target sequence (P51450 whole entry, looked up, the tested form may be a part): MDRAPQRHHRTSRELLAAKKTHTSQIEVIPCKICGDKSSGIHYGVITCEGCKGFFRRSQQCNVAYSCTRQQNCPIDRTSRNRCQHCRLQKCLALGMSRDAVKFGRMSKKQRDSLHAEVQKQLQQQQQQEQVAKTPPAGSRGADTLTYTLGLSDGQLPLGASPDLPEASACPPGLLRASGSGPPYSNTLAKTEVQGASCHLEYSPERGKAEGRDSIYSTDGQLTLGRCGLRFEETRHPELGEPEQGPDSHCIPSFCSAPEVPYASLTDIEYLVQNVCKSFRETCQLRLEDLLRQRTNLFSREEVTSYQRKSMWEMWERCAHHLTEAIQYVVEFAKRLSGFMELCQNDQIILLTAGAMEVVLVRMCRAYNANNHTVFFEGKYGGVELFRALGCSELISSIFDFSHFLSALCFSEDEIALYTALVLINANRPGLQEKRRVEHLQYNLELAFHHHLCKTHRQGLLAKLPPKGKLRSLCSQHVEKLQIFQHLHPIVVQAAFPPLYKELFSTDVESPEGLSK
#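 Stably transfected Drosophila Schneider cells are the test system, with ROR gamma fused to Gal4 and luciferase under UAS control; luminescence is read after 20 hr of 700 uM copper sulfate induction at ambient temperature.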
# Hits are given with their value; 0 = inactive; ? = inconclusive; - = not tested or not shown; [ ] = dose if it differs, or a comment. Unless noted, calls follow the shape of the dose curve; as a rule, active = well fitted curve in the direction sought with a large enough effect; inconclusive = small, poorly fitted or top-dose-only effect, or another doubt; inactive = no such curve, though single readings can be large; an effect the other way counts as inactive or inconclusive.
SMILES,TSHR antag,VP16 counter,ELG1 DNA repair,Coupling enz,RORgamma inh
Cc1ccc(N(CC(=O)N2CCc3ccccc3C2)S(C)(=O)=O)cc1,0,0,?,0,0
O=C(N/N=C/c1ccc(Cl)cc1)c1ccc2c(c1)OCO2,0,0,?,0,0
Cc1ccc(Cl)c(NC(=O)COC(=O)c2ccccc2C(=O)c2ccc(Cl)c([N+](=O)[O-])c2)c1Cl,0,0,18.4µM,0,?
COc1ccc(C(=O)NC2CCCc3c2cnn3-c2cc(F)cc(F)c2)c(OC)c1OC (stereo not given),0,0,?,0,0
COc1ccc(C(=O)N2CCC3(CCCN(CC(C)C)C3)CC2)cc1,-,0,-,0,0
Cc1c(NC(=S)N/N=C/C=C/c2ccccc2)c(=O)n(-c2ccccc2)n1C,0,0.794µM,0,0,0.316µM
CC(=O)OC1CC[C@@]2(C)C3=CC(=O)[C@]4(C)C(CC5OC6(OCC(C)CC6Br)C(C)C54)C3CC[C@H]2C1 (stereo not given in full),-,0,-,0,0
CC(=O)c1ccc(NC(=S)Nc2cccc(S(=O)(=O)Nc3c(C)n(C)n(-c4ccccc4)c3=O)c2)cc1,0,0,0,0,0
Cc1cc(C)nc(SCC(=O)Nc2ccnc3ccccc23)n1,0,0.89µM,?,0,2.2µM
S=C(NNc1cccc(Cl)c1)NC1CCCCC1,0,1.41µM,?,0,0.316µM
O=C(CCN1CCOCC1)c1ccc(Br)cc1,0,12.6µM,0,0,?
Cc1ccc(C(=O)N/C(=C\c2ccc(-c3ccccc3[N+](=O)[O-])o2)C(=O)NCCN(C)C)cc1,0,10µM,?,-42.3,7.08µM
CCOC(=O)c1ccc(NC(=S)N(CCN2CCCCCC2)Cc2ccco2)cc1,0,0,0,0,?
Oc1ccc(N=Nc2ccc3ccccc3c2)cc1,0,?,?,0,6.3µM
COc1cc2c(cc1OC)CN(CC(=O)Nc1ccc(Cl)cc1Cl)CC2,0,0,?,0,0
COc1ccc(C(=O)NCCCNC(=O)c2ccccn2)cc1,0,0,0,0,0
CCOC(=O)Nc1ccc2c(CN3CCN(S(=O)(=O)c4ccccc4F)CC3)cc(=O)oc2c1,0,-,6.51µM,-,-
CN1CC(=O)NC1=NC(=O)C12CC3CC(CC(C3)C1)C2,0,4µM,0,0,2.2µM
O=C(CSc1nnnn1-c1cccc(Cl)c1)Nc1ccc2c(c1)CCC2,0,8.91µM,0,0,?
Cc1ccc(NC(=S)NC(=O)c2ccc(-c3ccc(Cl)cc3)o2)c(O)c1,0,0,?,0,0
CCCC[C@@H]1C[C@H]1C(NC(=O)c1cccs1)c1ccc(C(F)(F)F)cc1 (stereo not given in full),-,0,-,0,0
Cc1noc2ncnc(SCc3ccc(C(F)(F)F)cc3)c12,0,0,0,0,?
Cc1ccc(C(=O)NCCS(=O)(=O)N2CCN(c3ccccc3F)CC2)cc1[N+](=O)[O-],0,0,21µM,0,0
O=C(COC(=O)c1n[nH]c2ccccc12)Nc1ccc(S(=O)(=O)N2CCCC2)cc1,0,10µM,?,0,0
Fc1ccc(-n2c(-c3ccc4ccccc4n3)n[nH]c2=S)cc1Cl,0,0,0,0,?
SMILES,TSHR antag,VP16 counter,ELG1 DNA repair,Coupling enz,RORgamma inh
C/C(=C\C(=O)c1ccc(C)cc1)Nc1ccc(N2CCOCC2)cc1,0,0,0,0,0
COc1ccc(Cn2nnnc2CN(Cc2cc3cccc(C)c3[nH]c2=O)C2CCCC2)cc1,0,0,?,0,0
CCN(CC)S(=O)(=O)c1ccc(N2CCOCC2)c(NC(=O)C(=O)c2c(-c3ccccc3)cc3ccccn23)c1,0,0,?,0,0
O=C(NCCCc1ccccn1)C1CCC(=O)N(Cc2cccc(F)c2)C1 (stereo not given),0,0,0,-,0
Cc1cc(C)cc(OCC(=O)Nc2ccncc2)c1,0,?,16µM,0,?
Cc1ccc(-c2nc3ccc([N+](=O)[O-])cc3[nH]2)cc1,0,?,?,-31,?
COc1ccc(C(=O)NC(=S)NCc2ccco2)cc1,0,11µM,?,0,6.3µM
CC(C)(C)OC(=O)NCCCCCc1cn([C@@H](CO)C(=O)NCCCCCCCCCCC(=O)N2CCN(C(=O)OC(C)(C)C)CC2)nn1,-95,-,3.2µM,-,-
CC/C(=N\NC(=O)c1ccc2c(c1)OCO2)c1ccccc1,0,0,?,0,?
COc1cc(-c2nc3ccccn3c2/N=C/c2ccccc2)ccc1O,0,0,0,0,12.6µM
CCCN1CCC(=O)N(C(CSc2ccc(C)cc2)CC(C)C)CC1 (stereo not given),-,0,-,0,0
Cc1cc(C)c2[nH]c(C(=O)Nc3ccc4c(c3)OCO4)cc2c1,0,0,0,0,0.398µM
CCOc1ccc(N(CC(=O)NC2CC2)S(=O)(=O)c2ccc(C)cc2)cc1,0,0,0,0,0
O=C1CC[C@@H](C(=O)N[C@@H](Cc2cnc[nH]2)C(=O)N[C@@H](Cc2c[nH]c3ccccc23)C(=O)N[C@@H](CO)C(=O)N[C@@H](Cc2ccc(O)cc2)C(=O)O)N1,-,0,-,0,0
O=C(Oc1ccc(Cl)c2cccnc12)c1ccco1,0,1.6µM,?,0,0.89µM
O=C(Nc1cccc(-c2csc(Nc3ccccc3)n2)c1)c1ccccc1,0,0,?,0,0
COc1ccc(-c2csc3nc[nH]c(=O)c23)cc1OC,0,0,0,0,0
Nc1c(C(=O)NCc2ccc3c(c2)OCO3)nnn1CC(=O)Nc1ccc(Br)cc1,-114,?,0,0,?
O=C(CCCSc1nc2ccccc2[nH]1)N1CCN(c2ccccc2)CC1,0,0,23µM,0,0
O=C(NC1=C(Nc2ccc(Cl)cc2)C(=O)c2ccccc2C1=O)c1ccccc1,0,?,?,-30,14µM
CCCCN(C(=O)C1CC(=O)N(Cc2ccc(C)cc2)C1)c1c(N)n(CC(C)C)c(=O)[nH]c1=O (stereo not given),0,0,0,-,0
C/C(=C\C(=O)c1ccc(C)cc1)Nc1cccc(O)c1,0,3.5µM,?,0,6.3µM
CC[C@H](C)[C@H](NC(=O)[C@H](Cc1ccc(O)cc1)NC(=O)[C@@H]1CCCN1C(=O)[C@@H](N)CCCN=C(N)N)C(=O)N[C@@H](CC(C)C)C(=O)O,-,0,-,0,0
COc1ccc(N2C(=O)CC(Sc3nnnn3-c3ccc(F)cc3)C2=O)cc1 (stereo not given),0,0[10 µM],0,0,11µM
CC(=O)c1sc(NC(=O)C2(F)C(F)(F)C(F)(F)C(F)(F)C(F)(F)C2(F)F)nc1C,-75,3.5µM,?,0,4µM
